Calls of active or inactive are those of the source. Rule for the calls: active = hit-call score of the fitted dose curve at least 0.9, where 1 is the maximum; inactive = score below 0.9.

As a reminder, the AC50 is the midpoint of the concentration-response curve, whichever way the signal moves.

Transcription factor E2F1 (Homo sapiens), sequence (Q01094 whole entry, looked up): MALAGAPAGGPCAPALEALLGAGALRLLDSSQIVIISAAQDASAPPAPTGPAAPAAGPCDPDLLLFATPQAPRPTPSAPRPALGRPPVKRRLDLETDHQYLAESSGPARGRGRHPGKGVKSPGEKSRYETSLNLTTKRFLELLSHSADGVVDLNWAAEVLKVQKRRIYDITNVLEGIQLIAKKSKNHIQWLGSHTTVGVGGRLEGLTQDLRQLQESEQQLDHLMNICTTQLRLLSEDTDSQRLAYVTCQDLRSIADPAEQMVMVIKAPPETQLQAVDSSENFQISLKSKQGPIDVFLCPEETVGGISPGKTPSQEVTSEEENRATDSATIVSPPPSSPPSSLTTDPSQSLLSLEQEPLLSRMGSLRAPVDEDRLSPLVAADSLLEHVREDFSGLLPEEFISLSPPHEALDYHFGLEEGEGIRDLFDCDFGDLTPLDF
Retinoic acid receptor alpha (Homo sapiens), sequence (P10276 whole entry, looked up): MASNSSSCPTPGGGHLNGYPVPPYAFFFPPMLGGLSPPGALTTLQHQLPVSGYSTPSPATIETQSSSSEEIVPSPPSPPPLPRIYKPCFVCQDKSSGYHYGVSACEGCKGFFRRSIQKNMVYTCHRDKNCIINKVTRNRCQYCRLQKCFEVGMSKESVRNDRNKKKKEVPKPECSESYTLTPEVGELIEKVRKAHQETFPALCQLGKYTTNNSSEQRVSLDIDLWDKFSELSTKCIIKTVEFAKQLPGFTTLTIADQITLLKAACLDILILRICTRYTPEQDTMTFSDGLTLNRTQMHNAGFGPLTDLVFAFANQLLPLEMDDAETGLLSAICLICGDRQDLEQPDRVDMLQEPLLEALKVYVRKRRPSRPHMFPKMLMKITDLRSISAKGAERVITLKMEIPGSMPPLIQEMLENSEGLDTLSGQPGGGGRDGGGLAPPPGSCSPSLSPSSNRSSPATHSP

For the first experiment, the target named is Retinoic acid receptor alpha (Homo sapiens) (UniProt P10276). The experiment can be described thus: ATG_DR5_RAR_CIS: Attagene CIS-FACTORIAL HepG2 Assay for human Retinoic Acid Receptor Alpha (RARE), DR5 submotif (AID 2282934).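 For AC50: reporter responds to endogenous RAR alpha beta and gamma in HepG2 not RARA alone.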 Particulars: HepG2 Attagene cis-factorial RARE DR5 reporter, mRNA; actives raise or lower the signal. The method, boiled down:
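Reporter transcripts from a DR5-regulated unit, measured via RT-PCR plus capillary electrophoresis, reflect endogenous RAR activity in transiently transfected human HepG2 liver cells. Exposure lasted 24 h; gain or loss of signal scored against DMSO.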
Regarding `Nc1ccc(Oc2ccc(N)cc2)cc1`, the outcome was inactive.
The same measure, in the same setting: next, `C1=Cc2cccc3cccc1c23`: “inactive”; `Cc1ccc(N)c(N)c1`: “inactive”; `CC(C)COC(=O)c1ccccc1C(=O)OCC(C)C`: “inactive”.
The same measure, in the same setting: next, `Oc1ccc2ccc3cccc4ccc1c2c34`: “inactive”.
The same measure, in the same setting: next, `Nc1cc(Cl)cc(C(=O)O)c1Cl`: “inactive”.
For `CN(C)c1ccccc1`, the compound was classed as inactive.
On the same count and under the same terms, next, `Cc1ccc(N)cc1`: “inactive”; `C=CCc1ccc2c(c1)OCO2`: “inactive”.
On to `Cc1cc(N=Nc2ccccc2C)ccc1N`, for which the outcome was inactive.
Still for that read-out and setting: to `O=P(OCCCl)(OCCCl)OCCCl` belongs “inactive”; to `CC(C)(C)C(O)(CCc1ccc(Cl)cc1)Cn1cncn1` (stereo not drawn), “inactive”.
On to `Nc1ccc(Cc2ccc(N)cc2)cc1`, for which the compound was called inactive.
The same measure, in the same setting: to `CC(C)(O)c1cnn2c(-c3ccc(F)c(-c4c(F)cccc4C#N)c3)cnc2n1` belongs “inactive”; to `O=C1CCCO1`, “inactive”.
For the compound `O=[N+]([O-])C(Br)(CO)CO`, the AC50 was 153 µM (active).
`[As]#[In]`: the compound was called inactive.
Still for that read-out and setting: next, `c1ccc(N=Nc2ccccc2)cc1`: “inactive”.
For the compound `Cc1cccc(N)c1N`, the AC50 is 106 µM (active).
Consider `OCCOCCO`, for which the result was inactive.

In the next experiment the target is Transcription factor E2F1 (Homo sapiens) (UniProt Q01094). The experiment can be described thus: ATG_E2F_CIS: Attagene CIS-FACTORIAL HepG2 Assay for human E2F Transcription Factor 1 (AID 2282935). The conditions noted are these: HepG2 Attagene cis-reporter, E2F reporter RNA transcripts; actives raise or lower the signal. The method, boiled down:
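Total RNA from 24 h-treated, reporter-transfected HepG2 cells undergoes DNase I treatment, oligo(dT) reverse transcription, PCR and 6-FAM primer extension before capillary electrophoresis.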
Turning to `Nc1ccc(Oc2ccc(N)cc2)cc1`, the call was inactive.
The same measure, in the same setting: next, `CC(C)COC(=O)c1ccccc1C(=O)OCC(C)C`: “inactive”; `CCC12COCN1COC2`: “inactive”.
On the same count and under the same terms, next, `Oc1ccc2ccc3cccc4ccc1c2c34`: “inactive”; `CN(C)c1ccccc1`: “inactive”; `Cc1ccc(N)cc1`: “inactive”.
Still for that read-out and setting: next, `C=CCc1ccc2c(c1)OCO2`: “inactive”; `CN(C)C(=O)Nc1ccc(Cl)cc1`: “inactive”.
As for `O=P(OCCCl)(OCCCl)OCCCl`, the outcome was inactive.
On the same count and under the same terms, next, `CC(C)(C)C(O)(CCc1ccc(Cl)cc1)Cn1cncn1` (stereo not drawn): “inactive”.
On the same count and under the same terms, next, `CCN(CC)CCO`: “inactive”; `Clc1ccc(C(c2ccc(Cl)cc2)C(Cl)(Cl)Cl)cc1`: “inactive”; `CCCCCOC(=O)c1ccccc1C(=O)OCCCCC`: “inactive”.
As to `Cc1cccc(N)c1N`, the call was inactive.

Tested on in the next experiment: not listed separately
The experiment can be described thus: ATG_E_Box_CIS: Attagene CIS-FACTORIAL HepG2 Assay for human Enhancer Box (E-box) (AID 2282936). The conditions noted are these: HepG2 E-box cis-reporter transcription, actives raise or lower the signal. The method, boiled down: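 DMSO served as negative control and baseline for bidirectional fitting. Human hepatoma HepG2 cells, transiently transfected with cis-reporter constructs, were dosed 24 h; reporter mRNA read by RT-PCR and capillary electrophoresis.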
Take `Nc1ccc(Oc2ccc(N)cc2)cc1`: the result was inactive.
Same read-out and setting: next, `C1=Cc2cccc3cccc1c23`: “inactive”; `Cc1ccc(N)c(N)c1`: “inactive”.
Consider `CC(C)COC(=O)c1ccccc1C(=O)OCC(C)C`, for which the concentration at half-maximal activity (AC50) was 100 µM (active).
For the compound `CCC12COCN1COC2`, the result was inactive.
Consider `Oc1ccc2ccc3cccc4ccc1c2c34`, for which the result was inactive.
Still for that read-out and setting: to `Nc1cc(Cl)cc(C(=O)O)c1Cl` belongs “inactive”; to `CN(C)c1ccccc1`, “inactive”.
Take `Cc1ccc(N)cc1`: the outcome was inactive.
Still for that read-out and setting: next, `C=CCc1ccc2c(c1)OCO2`: “inactive”.
As for `CCCSC(=O)N(CCC)CCC`, the result was inactive.
On the same count and under the same terms, next, `Cc1cc(N=Nc2ccccc2C)ccc1N`: “inactive”; `CN(C)C(=O)Nc1ccc(Cl)cc1`: “inactive”.
For `O=P(OCCCl)(OCCCl)OCCCl`, the result was inactive.
Still for that read-out and setting: to `CC(C)(C)C(O)(CCc1ccc(Cl)cc1)Cn1cncn1` (stereo not drawn) belongs “inactive”; to `Brc1ccc(Oc2ccccc2)cc1`, “inactive”; to `Nc1ccc(Cc2ccc(N)cc2)cc1`, “inactive”.
The same measure, in the same setting: to `CC(C)(O)c1cnn2c(-c3ccc(F)c(-c4c(F)cccc4C#N)c3)cnc2n1` belongs “inactive”; to `CCN(CC)CCO`, “inactive”.
For the compound `Clc1ccc(C(c2ccc(Cl)cc2)C(Cl)(Cl)Cl)cc1`, the result was inactive.
Same read-out and setting: next, `O=C1CCCO1`: “inactive”; `O=[N+]([O-])C(Br)(CO)CO`: “inactive”; `CCCCCOC(=O)c1ccccc1C(=O)OCCCCC`: “inactive”.
The same measure, in the same setting: next, `[As]#[In]`: “inactive”.
In the case of `CCC[CH2][Sn]([Cl])([CH2]CCC)[CH2]CCC`, the AC50 was 0.627 µM (active).
For the compound `c1ccc(N=Nc2ccccc2)cc1`, the result was inactive.
On the same count and under the same terms, next, `Cc1cccc(N)c1N`: “inactive”.
In the case of `OCCOCCO`, the result was inactive.

Tested on in a further experiment: not listed separately
The experiment can be described thus: ATG_M_61_CIS: Attagene CIS-FACTORIAL HepG2 Assay for M61 Transcription Factor (Internal Marker) (AID 2282937). Particulars: HepG2 Attagene CIS-FACTORIAL M61 internal marker reporter; actives raise or lower the signal. An outline of the steps:
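Readout: fluorescent reporter mRNA fragments resolved by capillary electrophoresis after RT-PCR. Transiently transfected human HepG2 cells carried MRTU constructs reporting endogenous TF activity; 24 h chemical exposure; gain or loss of signal fitted relative to DMSO.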
With `Nc1ccc(Oc2ccc(N)cc2)cc1`, the compound was called inactive.
On the same count and under the same terms, next, `C1=Cc2cccc3cccc1c23`: “inactive”; `Cc1ccc(N)c(N)c1`: “inactive”.
`CC(C)COC(=O)c1ccccc1C(=O)OCC(C)C`: the outcome was inactive.
The same measure, in the same setting: to `CCC12COCN1COC2` belongs “inactive”; to `Oc1ccc2ccc3cccc4ccc1c2c34`, “inactive”.
On the same count and under the same terms, to `Nc1cc(Cl)cc(C(=O)O)c1Cl` belongs “inactive”; to `CN(C)c1ccccc1`, “inactive”; to `Cc1ccc(N)cc1`, “inactive”.
Same read-out and setting: next, `C=CCc1ccc2c(c1)OCO2`: “inactive”; `CCCSC(=O)N(CCC)CCC`: “inactive”; `Cc1cc(N=Nc2ccccc2C)ccc1N`: “inactive”.
With `CN(C)C(=O)Nc1ccc(Cl)cc1`, the compound was classed as inactive.
Regarding `O=P(OCCCl)(OCCCl)OCCCl`, the outcome was inactive.
In the case of `CC(C)(C)C(O)(CCc1ccc(Cl)cc1)Cn1cncn1` (stereo not drawn), the compound was classed as inactive.
The same measure, in the same setting: to `Brc1ccc(Oc2ccccc2)cc1` belongs “inactive”.
On the same count and under the same terms, to `Nc1ccc(Cc2ccc(N)cc2)cc1` belongs “inactive”; to `CC(C)(O)c1cnn2c(-c3ccc(F)c(-c4c(F)cccc4C#N)c3)cnc2n1`, “inactive”; to `CCN(CC)CCO`, “inactive”.
Still for that read-out and setting: next, `Clc1ccc(C(c2ccc(Cl)cc2)C(Cl)(Cl)Cl)cc1`: “inactive”; `O=C1CCCO1`: “inactive”; `O=[N+]([O-])C(Br)(CO)CO`: “inactive”.
Turning to `CCCCCOC(=O)c1ccccc1C(=O)OCCCCC`, the compound was called inactive.
The same measure, in the same setting: to `[As]#[In]` belongs “inactive”; to `CCC[CH2][Sn]([Cl])([CH2]CCC)[CH2]CCC`, “inactive”; to `c1ccc(N=Nc2ccccc2)cc1`, “inactive”.
The same measure, in the same setting: next, `Cc1cccc(N)c1N`: “inactive”.
With `OCCOCCO`, the outcome was inactive.

Tested on in another experiment: not listed separately
Briefly: ATG_EGR_CIS: Attagene CIS-FACTORIAL HepG2 Assay for human Early Growth Response 1 (EGR1) (AID 2282938). The conditions noted are these: HepG2 Attagene CIS-FACTORIAL EGR reporter mRNA; actives raise or lower the signal. An outline of the steps:
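Read-out: fluorescent reporter-mRNA fragments resolved by capillary electrophoresis after RT-PCR, 24 h post-dose in transiently transfected HepG2. Endogenous transcription-factor activity reported via cis-element-regulated reporter units; gain or loss fitted relative to DMSO.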
For `Nc1ccc(Oc2ccc(N)cc2)cc1`, the outcome was inactive.
As to `C1=Cc2cccc3cccc1c23`, the call was inactive.
Take `Cc1ccc(N)c(N)c1`: the AC50 was 28.3 µM (active).
Same read-out and setting: next, `CC(C)COC(=O)c1ccccc1C(=O)OCC(C)C`: 73.4 µM (active).
In the case of `CCC12COCN1COC2`, the result was inactive.
Turning to `Oc1ccc2ccc3cccc4ccc1c2c34`, the compound was called inactive.
On the same count and under the same terms, to `Nc1cc(Cl)cc(C(=O)O)c1Cl` belongs “inactive”; to `CN(C)c1ccccc1`, “inactive”; to `Cc1ccc(N)cc1`, “inactive”.
Take `C=CCc1ccc2c(c1)OCO2`: the call was inactive.
Still for that read-out and setting: next, `CCCSC(=O)N(CCC)CCC`: “inactive”.
Regarding `Cc1cc(N=Nc2ccccc2C)ccc1N`, the AC50 was 21.6 µM (active).
For `CN(C)C(=O)Nc1ccc(Cl)cc1`, the result was inactive.
On the same count and under the same terms, next, `O=P(OCCCl)(OCCCl)OCCCl`: “inactive”; `CC(C)(C)C(O)(CCc1ccc(Cl)cc1)Cn1cncn1` (stereo not drawn): “inactive”.
As to `Brc1ccc(Oc2ccccc2)cc1`, the outcome was inactive.
On to `Nc1ccc(Cc2ccc(N)cc2)cc1`, for which the outcome was inactive.
Turning to `CC(C)(O)c1cnn2c(-c3ccc(F)c(-c4c(F)cccc4C#N)c3)cnc2n1`, the half-maximal activity concentration (AC50) is 2.13 µM (active).
As for `CCN(CC)CCO`, the compound was called inactive.
The same measure, in the same setting: next, `Clc1ccc(C(c2ccc(Cl)cc2)C(Cl)(Cl)Cl)cc1`: “inactive”; `O=C1CCCO1`: “inactive”.
`O=[N+]([O-])C(Br)(CO)CO`: the AC50 is 100 µM (active).
With `CCCCCOC(=O)c1ccccc1C(=O)OCCCCC`, the compound was classed as inactive.
Same read-out and setting: to `[As]#[In]` belongs “inactive”.
As to `CCC[CH2][Sn]([Cl])([CH2]CCC)[CH2]CCC`, the AC50 was 0.659 µM (active).
Take `c1ccc(N=Nc2ccccc2)cc1`: the result was inactive.
`Cc1cccc(N)c1N`: the AC50 was 106 µM (active).
With `OCCOCCO`, the call was inactive.
